Reference: PubChem BioAssay (EPA / NIEHS)
Activity calls are given as the source filed them. The calls were made as follows: active = hit-call score of the fitted dose curve at least 0.9, where 1 is the maximum; inactive = score below 0.9.

The molecules below were run against Transcription factor Sp1 (Homo sapiens) (UniProt P08047) (assay: ATG_Sp1_CIS: Attagene CIS-FACTORIAL HepG2 Assay for human Specificity Protein 1 (Sp1) (AID 2282961)). Details: HepG2 Sp1 cis-reporter transcription, actives raise or lower the signal.
Procedure: ATG_CIS is a cell-based, multiplexed-readout assay that uses HepG2, a human liver cell line, with measurements taken at 24 hours after chemical dosing in a 24-well plate.ATG_Sp1_CIS is one of 52 assay component(s) measured or calculated from the ATG_CIS assay. It is designed to make measurements of mRNA induction, a form of inducible reporter, as detected with fluorescence intensity signals by Reverse transcription polymerase chain reaction (RT-PCR) and Capillary electrophoresis technology.Data from the assay component ATG_Sp1_CIS was analyzed into 1 assay endpoint. This assay endpoint, ATG_Sp1_CIS, was analyzed with bidirectional fitting relative to DMSO as the negative control and baseline of activity. Using a type of inducible reporter, measures of mRNA for gain or loss-of-signal activity can be used to understand the reporter gene at the transcription factor-level as they relate to the gene SP1. Furthermore, this assay endpoint can be referred to as a primary readout, because this assay has produced multiple assay endpoints where this one serves a reporter gene function. To generalize the intended target to other relatable targets, this assay endpoint is annotated to the dna binding intended target family, where the subfamily is zinc finger.
Human liver HepG2 cells are transiently transfected with multiple reporter transcription units (MRTUs) in 6-well plates using FuGene 6 reagent (Roche; 3 ml FuGene/1 mg DNA). The MRTU constructs are regulated by a cis-regulating element (promoter). […] A major difference between the CIS and TRANS system is that in CIS activities of endogenous TFs are measured, whereas the TRANS assay evaluates changes in activities of exogenous, chimeric NR-Gal4 proteins. […] At the end of 24 hour incubation, total RNA was isolated using TriZol reagent (Invitrogen). The isolated RNA is then reverse-transcribed using oligo(dT) primer and Mo-MLV reverse transcriptase (Invitrogen) with DNAse I (Ambion) treatment for 30 min. The one-tenth of the produced cDNA was amplified by PCR using Taq DNA polymerase (Invitrogen) and two reporter sequence-specific primers. The PCR products were fluorescently labeled by primer extension with 6-arboxyfluorescein (6-FAM) 5'-labeled reporter sequence-specific primer (2 min at 95 C, 20 s at 68 C and 10 min at 72 C) and these products were digested with 5U of HpaI (New England Biolabs) for 2h at 37 C. The fragments were purified using Qiaquick PCR columns (Qiagen), analyzed on an ABI 3130xL genetic analyzer (Applied Biosystems) with peak positions identified by using a set of X-rhodamine (ROX)-labeled MapMarker1000 molecular weight standards (BioVentures). The raw capillary electrophoresis data was processed using Attagraph software (Attagene).

Chain of Transcription factor Sp1 (Homo sapiens) (P08047 whole entry, looked up): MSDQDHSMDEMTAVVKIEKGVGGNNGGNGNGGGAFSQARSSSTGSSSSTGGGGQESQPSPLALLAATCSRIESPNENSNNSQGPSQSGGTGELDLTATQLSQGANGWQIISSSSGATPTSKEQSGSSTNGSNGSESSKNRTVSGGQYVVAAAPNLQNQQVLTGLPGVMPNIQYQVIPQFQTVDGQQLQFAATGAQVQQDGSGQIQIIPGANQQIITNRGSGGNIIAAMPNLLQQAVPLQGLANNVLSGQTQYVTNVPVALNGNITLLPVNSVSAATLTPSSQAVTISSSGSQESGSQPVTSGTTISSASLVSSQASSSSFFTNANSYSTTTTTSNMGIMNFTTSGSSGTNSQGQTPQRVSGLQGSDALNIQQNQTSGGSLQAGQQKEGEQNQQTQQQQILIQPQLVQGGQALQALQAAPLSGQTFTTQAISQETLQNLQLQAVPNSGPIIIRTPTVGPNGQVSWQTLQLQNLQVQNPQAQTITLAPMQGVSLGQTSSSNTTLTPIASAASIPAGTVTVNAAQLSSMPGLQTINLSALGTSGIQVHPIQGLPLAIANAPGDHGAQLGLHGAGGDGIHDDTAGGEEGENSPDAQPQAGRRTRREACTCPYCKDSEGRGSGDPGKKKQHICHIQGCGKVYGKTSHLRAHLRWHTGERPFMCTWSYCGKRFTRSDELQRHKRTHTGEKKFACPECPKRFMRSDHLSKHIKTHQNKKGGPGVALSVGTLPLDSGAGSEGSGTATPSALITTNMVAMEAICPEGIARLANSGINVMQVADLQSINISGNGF

Compound	outcome	AC50
O=NN1CCCC1	inactive	
CC1(C)CN=C(NN=C(/C=C/c2ccc(C(F)(F)F)cc2)/C=C/c2ccc(C(F)(F)F)cc2)NC1		16.6 µM (active)
Cn1[nH]nnc1=S	inactive	
CCOC(=O)c1ccccc1C(=O)OCC	inactive	
Oc1ccc(I)cc1	inactive	
NNC(N)=S	inactive	
CC(C)CBr	inactive	
COP(N)(=S)OC	inactive	
Cc1cccc(N)c1	inactive	
O=C(CBr)OCc1ccccc1	inactive	
O=C(O)C1C(C(=O)O)C2(Cl)C(Cl)=C(Cl)C1(Cl)C2(Cl)Cl (stereo not given)	inactive	
Nc1ccc(Sc2ccc(N)cc2)cc1	inactive	
O=P1(N(CCCl)CCCl)NCCCO1 (stereo not given)	inactive	
COP(=O)(CCC(=O)NCO)OC	inactive	
CCOc1ccc(C(C)(C)COCc2cccc(Oc3ccccc3)c2)cc1	inactive	
Nc1ccc2ccccc2c1	inactive	
CCOP(=S)(OCC)SCS(=O)(=O)CC	inactive	
ClC1=C(Cl)C2(Cl)C3C(Cl)C(Cl)CC3C1(Cl)C2(Cl)Cl (stereo not given)	inactive	
Cc1cc(C)c(C(=O)P(=O)(c2ccccc2)c2ccccc2)c(C)c1	inactive	
O=C(O)C(F)(F)OC(F)(F)C(F)(F)OC(F)(F)C(=O)O	inactive	

Compound	outcome	AC50
CCC1(c2ccccc2)C(=O)N=C(O)NC1=O (stereo not given)	inactive	
O=C(O)C(F)(F)OC(F)(F)C(F)(F)OC(F)(F)F	inactive	
CCCN(CCC)c1c([N+](=O)[O-])cc(C(C)C)cc1[N+](=O)[O-]	inactive	
CC(O)C(F)(F)C(F)(F)F (stereo not given)	inactive	
CC(C)Nc1ccc(Nc2ccccc2)cc1	inactive	
CC(C)(C)N(NC(=O)c1ccc(Cl)cc1)C(=O)c1ccccc1	inactive	
O=C(O)CF	inactive	
CC(O)C#N (stereo not given)	inactive	
CN(C)C(=O)Cl	inactive	
ClC(Cl)=C(c1ccc(Cl)cc1)c1ccccc1Cl		27.3 µM (active)
CCOS(=O)(=O)OCC	inactive	
O=S1(=O)OCC2C(CO1)C1(Cl)C(Cl)=C(Cl)C2(Cl)C1(Cl)Cl (stereo not given)		172 µM (active)
Cc1ccc([N+](=O)[O-])cc1C	inactive	
c1nc[nH]n1	inactive	
c1ccc2c(c1)sc1ccccc12	inactive	
C/C(=N\NC(=O)Nc1cc(F)cc(F)c1)c1ncccc1C(=O)O	inactive	
Cc1ccc(C(=O)Cl)cc1	inactive	
c1cc2c3c(cccc3c1)CC2	inactive	
CCCCCCCc1ccc(O)cc1	inactive	
OCC(F)(F)OC(F)(F)C(F)(F)OC(F)(F)C(F)(F)OC(F)(F)CO	inactive	
